From PubChem BioAssay (NCATS) come the findings set out here.

Values joined by “and” are separate entries in the source; they are usually repeats but may differ in a detail not shown here. Equal entries are not always repeated. Records with an inconclusive call do not appear. Unmarked numbers belong to inactive results. Active and inactive are the calls of the source. The call rests on the fitted dose curve; in most records, active means well fitted activation curve with a large enough effect; inconclusive means small, poorly fitted or top-dose-only effect; inactive means no such curve, though single readings can be large or run the other way.
Potency means the concentration at half of the fitted maximal effect.

Sequence of Cellular tumor antigen p53 (Homo sapiens) (P04637 whole entry, looked up): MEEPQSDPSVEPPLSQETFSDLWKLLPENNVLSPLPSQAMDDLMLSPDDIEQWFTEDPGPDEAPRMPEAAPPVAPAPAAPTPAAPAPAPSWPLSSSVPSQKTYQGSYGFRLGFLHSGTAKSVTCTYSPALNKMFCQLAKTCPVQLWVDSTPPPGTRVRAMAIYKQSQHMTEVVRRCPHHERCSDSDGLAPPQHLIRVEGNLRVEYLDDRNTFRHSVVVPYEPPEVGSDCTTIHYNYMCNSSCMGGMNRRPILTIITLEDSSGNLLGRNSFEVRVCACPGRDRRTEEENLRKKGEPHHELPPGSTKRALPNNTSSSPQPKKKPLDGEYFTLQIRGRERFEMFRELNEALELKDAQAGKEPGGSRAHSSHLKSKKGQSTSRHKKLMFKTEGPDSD

The experiment has as its target Cellular tumor antigen p53 (Homo sapiens) (UniProt P04637). Kind of experiment: Primary qHTS for small molecule compounds that upregulate eGFP-tagged delta133p53alpha (in N-terminal) cells. (AID 2060322). Further: nearly all actives have a fitted effect of over 75% in size.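 On activation: cells pre-induced with doxycycline then dosed without doxycycline; series mostly up to about 56 µM; 0% = DMSO vehicle and 100% = reference activator.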 The settings on record: NCI-H358 eGFP-delta133p53alpha fluorescence, 24 h; activation: stronger effect = higher value. The text has this:
Assay Development and Screening Technology
National Center for Advancing Translational Sciences (NCATS),
National Institute of Health (NIH), Rockville, Maryland
Cellular senescence (CS) is one of the hallmarks of aging and age-related diseases. Senescent cells are characterized by an irreversible growth arrest, an increase in senescence-associated beta-galactosidase (SA-beta-gal) activity and p16INK4a expression, an activation of the DNA damage response pathways, and the emergence of a senescence-associated secretory phenotype (SASP).
Delta133p53alpha, a human/primate-specific p53 protein isoform, delays or inhibits the induction of CS and SASP in various types of human cells, including progeria-derived fibroblasts, primary normal astrocytes, and CD8+ T lymphocytes. Induction of delta133p53alpha with small molecule compounds may provide therapeutic opportunities for inhibition of senescence/SASP-associated pathologies in progeria syndromes, astrocyte-mediated neuroprotection in neurodegenerative diseases, and possibly prevention and treatment of a wider range of senescence- and aging-associated diseases.
Here we report the development and validation of a cell-based quantitative high throughput screening (qHTS) assay in 1,536-well format. This qHTS assay uses the NCI-H358 cell line with doxycycline-inducible expression of enhanced green fluorescent protein (eGFP)-tagged delta133p53alpha, which allows efficient and highly quantitative measurement of the protein levels.
PROTOCOL TABLE (as described by Inglese J, Shamu CE and Guy RK. 2007)
SEQUENCE No. (e.g., 1, 2, 3, etc.); […] (e.g., Cells, Incubation, Reagent, etc.); VALUE; DESCRIPTION.
1; Cells; 4uL; 800 doxycycline treated cells / well in doxycycline-free media, 1536-well black, clear-bottom low base Aurora microplates.
2; Compounds; 23 nL; Kalypsis pin tool (Wako) equipped with 1536-well pin heads, 5-azacytidine positive control.
3; Incubation; 24 hr; 37C, 5% CO2; 95% relative humidity.
4; Aspiration; 1x; BioTek EL406 washer dispenser (Agilent).
5; Fixing; 3.5% paraformaldehyde, BioTek EL406 washer dispenser (Agilent).
6; Washing; 1x PBS; BioTek EL406 washer dispenser (Agilent).
7; Nuclei staining; 1:1000 dilution of Hoechst 33342 (Thermofisher), BioTek EL406 washer dispenser (Agilent).
8; Incubation; 20 min; in the dark at room temperature.
9; Washing; 2x, 1x PBS (ThermoFisher), BioTek EL406 washer dispenser (Agilent).
10; Reagent; 10 uL; 1x PBS per well, sealed with clear adhesive tape.
NOTES (numbers refer to sequence numbers above).
1. NCI-H358 cells expressing eGFP-tagged delta133p53alpha were grown in T75 culture flasks and treated with doxycycline for 24h, at 10 ng/ml for eGFP-D133p53a cells (N-terminal cell) and 100 ng/ml for D133p53a-eGFP cells (C-terminal cells). Cells were trypsinized, counted using a Counted 3 Automated Cell Counter (Thermo Fisher), and diluted to a concentration of 200,000 cells/ml. A Multidrop Combi Reagent Dispenser (ThermoFisher) was used to dispense 800 cells/well in […] of doxycycline-free media, into 1536-well black/clear bottom low base plates (AuroraMicroplates).
2. After plating cells, 23 nl of compound library, DMSO vehicle control or positive control (5-azacytidine) were transferred by Pin Tool (Wako). The plate map layout was the same for each plate: (column 1) non-doxycycline treated cells + DMSO vehicle control; (column 2) doxycycline treated cells + DMSO vehicle control baseline; (column 3) doxycycline treated cells + positive control 57.5 uM final concentration 5-azacytidine; (column 4) doxycycline treated cells + serial dilution of 5-azacytidine, 16-point 1:2 titration spanning 1.8 nM to […] final concentration; (columns 5-48) doxycycline treated cells + titration of library compounds.
3. Cells were incubated at 37 °C, 5 % CO2, 95% RH with breathable metal lid for 24h.
4-10. […] After two washes, 10 ul of 1X PBS (Thermo Fisher) was dispensed to each well. Clear adhesive plate seals (VWR) were applied and plates stored at 4 °C.
11. […]
For orientation: qHTS replaces the single test concentration by a dilution series.
As for `C=CC(C)(O)CC[C@@H]1[C@@]2(C)CCCC(C)(C)C2CC[C@@]1(C)O` (stereo not given in full), the activation was 1.91%. The same measure, in the same setting: the same measure for `CC1=C(CO)CC(C(C)C2CCC3C4CC=C5CC(OC6OC(COC7OC(CO)C(O)C(O)C7O)C(O)C(O)C6O)CC(O)C5(C)C4CCC23C)OC1=O` (stereo not given): 3.05%; for `C=C[C@H]1[C@H](O[C@@H]2O[C@H](CO)[C@@H](O)[C@H](O)[C@H]2O)OC=C(C(=O)OC)[C@H]1CCOC(=O)c1cc(O)c(O)c(O)c1`: 0%.

In the case of `CCCCCCCC(=O)OCC(O)CO` (stereo not given), the activation is -14.2%. Take `O=C(O)c1ccccc1Nc1cccc(OCc2ccc3ccccc3n2)c1`: the activation was -13.1%. Regarding `COC1CC(OC2CCC3(C)C(=CCC4C3CCC3(C)C(C(C)O)CCC43O)C2)OC(C)C1OC1OC(C)C(OC2OC(COC3OC(COC4OC(CO)C(O)C(O)C4O)C(O)C(O)C3O)C(O)C(O)C2O)C(OC)C1O` (stereo not given), the activation is -23.7%. On the same count and under the same terms, the same measure for `O=C(O)Cc1cn([C@@H]2OC[C@@H](O[C@@H]3O[C@H](CO)[C@@H](O)[C@H](O)[C@H]3O)[C@H](O)[C@H]2O[C@@H]2O[C@H](CO)[C@@H](O)[C@H](O)[C@H]2O)c2ccccc12`: -7.63%.

As to `C=C1C(=O)O[C@@H]2C[C@@H](C)[C@]34C[C@]5(C(=O)O[C@H]6CC(C)=C([C@H](C)CCCO)[C@H](OC(=O)C(C)CC)[C@H]65)[C@@H](C(C)=C3C[C@@H]12)[C@H]4OC(C)=O` (stereo not given in full), the Potency is 6.3 µM (active). For `CN1c2c(nc(N)[nH]c2=O)NC[C@@H]1CNc1ccc(C(=O)N[C@@H](CCC(=O)O)C(=O)O)cc1`, the activation was -8.33%. Take `C=C1CCC(OC(C)=O)C2(C)CC3OC(=O)C(C)=C3CC12` (stereo not given): the activation is -0.763%. For the compound `C=C1CO[C@@]2(O[C@H]3CC4C5CC=C6C[C@@H](O)C[C@@H](O[C@@H]7OC[C@H](O)[C@H](O[C@@H]8OC[C@@H](O)[C@H](O)[C@H]8O)[C@H]7O[C@@H]7O[C@@H](C)[C@H](OC(C)=O)[C@@H](OC(C)=O)[C@H]7OC(C)=O)[C@]6(C)C5CC[C@]4(C)[C@@H]3[C@@H]2C)[C@@H](O)[C@H]1OC1OC(C)C(O)C(O)C1O` (stereo not given in full), the activation is -6.87%. `CC/C=C\CC1C(CC(=O)O)CCC1OC1OC(CO)C(O)C(O)C1O` (stereo not given): the activation is 0%.

For `COc1cc(-c2cccc(O)c2)cc2c1OCO2`, the activation is 2.68%. For `C/C1=C\C[C@H](O[C@@H]2O[C@H](CO)[C@@H](O)[C@H](O)[C@H]2O)/C(C)=C/[C@H]2OC(=O)[C@H](C)[C@@H]2CC1`, the activation was -8.04%. `CN1CCCC(n2nc(Cc3ccc(Cl)cc3)c3ccccc3c2=O)CC1` (stereo not given): the activation is 10.9% and 17.6%. The same measure, in the same setting: the same measure for `Nc1ccc(C(=O)NCC(=O)O)cc1`: -8.47%. Consider `C=CC(=O)Nc1cccc(Sc2nc(Nc3ccc(N4CCN(C)CC4)cc3)ncc2Cl)c1`, for which the Potency was 12 µM (active). On to `C=C1C(O)C[C@@H]2C(C(=O)O)=CO[C@@H](O[C@@H]3O[C@H](CO)[C@@H](O)[C@H](O)[C@H]3OC(=O)c3ccc(O)cc3)[C@H]12` (stereo not given in full), for which the activation was 9.82%. Same read-out and setting: with `NCc1ccc(OCCCc2sc(-c3ccc4c(c3)/C(=N/Nc3nc5ccccc5s3)CCC4)nc2C(=O)O)cc1` the figure was 7.64%; with `COc1c2c(c(CO)c3c1C(=O)OC3)OC1(C)CCC3(O)C(C)(C)OC(=O)CCC3(C)C1C2` (stereo not given), -16%. For `CC(C)(C)c1ccc(NC(=O)N2CCN(c3ncccc3Cl)CC2)cc1`, the activation is -11.5%.

On to `COc1ccc(CCN2CCN(CCCc3ccccc3)CC2)cc1OC`, for which the activation is 20.6% and -1.43%. Regarding `CCOC(=O)N1CCC(NCCNC(=O)c2ccccc2C)CC1`, the activation is 6.68%. Same read-out and setting: with `CCN(CC)c1ncnc2c1ncn2[C@@H]1O[C@H](COP(=O)(O)OP(=O)(O)C(Br)(Br)P(=O)(O)O)[C@@H](O)[C@H]1O` the figure was -18.4%; with `COc1cccc2cc3c(c(O[C@@H]4O[C@H](CO[C@@H]5O[C@H](CO)[C@@H](O)[C@H](O)[C@H]5O)[C@@H](O)[C@H](O)[C@H]4O)c12)C(C)OC3=O` (stereo not given in full), 3.57%; with `CC(C)C[C@@H]1[C@H](c2ccccc2)OC(=O)N1CCCN1CCCCCC1`, 1.67%. On the same count and under the same terms, with `CC(C)NCCCC1(C(N)=O)c2ccccc2-c2ccccc21` the figure was 4.18%. As to `C=C1CC[C@@H](O)[C@]2(C)C[C@H]3OC(=O)C(=C)[C@H]3CC12` (stereo not given in full), the Potency is 21.3 µM (active). Turning to `CC(=O)ON=C1C(c2c(O)[nH]c3cc(Br)ccc23)=Nc2ccccc21`, the activation was 53.3%. With `C[C@@H](Oc1cc(-n2cnc3ccc(OC4CCN(C)CC4)cc32)sc1C(N)=O)c1ccccc1C(F)(F)F`, the Potency was 4.78 µM (active). As to `COC(=O)Nc1nc2ccc(C(=O)c3ccc(F)cc3)cc2[nH]1`, the activation was 8.15% and 21.5%. As for `CC(=O)OC[C@]12[C@H](OC(C)=O)C(=O)[C@@H]3[C@@H](OC(C)=O)[C@@]14O[C@@]3(C)COC(=O)c1cccnc1[C@@H](C)[C@H](C)C(=O)O[C@@H]([C@H](OC(C)=O)[C@@H]2OC(C)=O)[C@]4(C)O`, the activation was -13.7%. The same measure, in the same setting: the same measure for `CC1CC(=O)C2=C(C1)C1OC1C1(O)C2C(=O)c2cccc(O)c2C1O` (stereo not given): 4.58%. For `CC(=O)NC[C@H]1CN(c2ccc(N3CCOCC3)c(F)c2)C(=O)O1`, the activation is 20.9% and -21.5% and 0.955%. On the same count and under the same terms, with `O=C(O)CCCC[P+](c1ccccc1)(c1ccccc1)c1ccccc1` the figure was 20.9%; with `O=Nc1ccc2oc(=O)ccc2c1`, -33.9%; with `Cc1cc(CCCOc2c(C)cc(-c3noc(C(F)(F)F)n3)cc2C)on1`, 19.8%.

With `COc1c(C)c2c(c(O)c1CC=C(C)CCC(=O)OCCN1CCOCC1)C(=O)OC2`, the activation was 13.4%.

With `COc1cc(C(=O)NS(=O)(=O)c2ccccc2C)ccc1Cc1cn(C)c2ccc(NC(=O)OC3CCCC3)cc12`, the activation is 105%. Same read-out and setting: with `Nc1ccccc1NC(=O)c1ccc(CNC(=O)OCc2cccnc2)cc1` the figure was 3.28%.
